# The campaign covered roughly 39,000 compounds. About 220 (0.56%) showed activity. The entries come from a sample that favours actives as a whole. Values without a mark were called inactive.
# Tested on: Escherichia coli K-12 BW25113
# Assay: relative growth (OD600 normalised to plate interquartile mean) (fraction); higher = less growth inhibition, active = 0.2 or less
# Details: 50 µM; LB; incubation time: overnight (16-24 h)
# 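Also: Wild-type cells incubated without shaking, value is the mean of two biological replicates.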
row,Compound,relative growth
1,C[C@@H]1CN([C@@H](C)CO)S(=O)(=O)c2ccc(C#CC(C)(C)O)cc2O[C@@H]1CN(C)Cc1ccccc1,1
2,O=C(NC(CO)C(O)c1ccc([N+](=O)[O-])cc1)C(Cl)Cl (stereo not given),0.0428 (active)
3,C[C@@H]1CN([C@@H](C)CO)C(=O)c2cc(-c3cccc(C(=O)N(C)C)c3)cnc2O[C@H]1CN(C)S(=O)(=O)c1ccccc1,1.01
4,C=CCC[C@H](Cc1ccc(F)cc1)C(=O)O[C@@H](CNC(=O)[C@@H](CC=C)CC(=O)N(CCO)Cc1ccccc1)c1ccccc1,1.07
5,CC[C@H](C)[C@H](N)C1=N[C@H](C(=O)N[C@@H](CC(C)C)C(=O)N[C@@H]2CCC(=O)[O][Zn][O]C(=O)C[C@H]3NC(=O)[C@H](Cc4c[nH]cn4)NC(=O)[C@@H](Cc4ccccc4)NC(=O)[C@H]([C@@H](C)CC)NC(=O)[C@@H](CCCN)NC(=O)[C@H](CCCCNC(=O)[C@H](CC(N)=O)NC3=O)NC(=O)[C@H]([C@@H](C)CC)NC2=O)CS1,0.696
6,Cc1c(-c2ccccc2)n(C[C@@H](O)CN)c2ccccc12,0.892
7,COc1ccc(NC(=O)Nc2ccc3c(c2)C(=O)N([C@H](C)CO)C[C@@H](C)[C@@H](CN(C)CC2CCCCC2)OCCCC[C@@H](C)O3)cc1,0.984
8,CS(=O)(=O)c1ccc(C(O)C(CO)NC(=O)C(Cl)Cl)cc1 (stereo not given),0.375
9,C[C@@H]1CN([C@H](C)CO)C(=O)c2cc(-c3cccc(C(=O)N(C)C)c3)cnc2O[C@@H]1CN(C)S(=O)(=O)c1ccccc1,0.987
10,CS(=O)(=O)c1ccc(C(O)C(CF)NC(=O)C(Cl)Cl)cc1 (stereo not given),0.0463 (active)
11,C[C@@H]1CN([C@H](C)CO)C(=O)c2cc(NS(=O)(=O)c3cccs3)ccc2O[C@H]1CN(C)Cc1ccc(Cl)c(Cl)c1,0.994
12,O=c1[nH]c(=O)n([C@H]2C[C@H](O)[C@@H](CO)O2)cc1CO,1.04
13,CON=C(C(=O)NC1C(=O)N2C(C(=O)[O-])=C(COC(C)=O)CSC12)c1csc(N)n1.[Na+] (stereo not given),0.0428 (active)
14,C[C@@H]1CN([C@H](C)CO)C(=O)Cc2cc(NC(=O)C3CCCCC3)ccc2O[C@H]1CN(C)Cc1ccc(C(=O)Nc2ccccc2N)cc1,0.979
15,O=C(C[C@@H]1CC[C@@H]2[C@H](COC[C@@H](O)CN2S(=O)(=O)c2cccc(Cl)c2)O1)N1CCOCC1,1.01
16,CCC=C(C(=O)NC1C(=O)N2C(C(=O)OCOC(=O)C(C)(C)C)=C(COC(N)=O)CSC12)c1csc(N)n1.Cl (stereo not given),0.0724 (active)
17,COc1cc(N)ccn1,1.07
18,CC[C@H](C)[C@H](N)C1=N[C@H](C(=O)N[C@@H](CC(C)C)C(=O)N[C@H](CCC(=O)O)C(=O)N[C@H](C(=O)N[C@H]2CCCCNC(=O)[C@H](CC(N)=O)NC(=O)[C@@H](CC(=O)O)NC(=O)[C@H](Cc3cnc[nH]3)NC(=O)[C@@H](Cc3ccccc3)NC(=O)[C@H]([C@@H](C)CC)NC(=O)[C@@H](CCCN)NC2=O)[C@@H](C)CC)CS1,0.909
19,Cc1noc(C)c1NC(=O)N(C)C[C@@H]1OCCCC[C@@H](C)Oc2ccc(NC(=O)Cc3ccccc3)cc2C(=O)N([C@@H](C)CO)C[C@H]1C,0.958
20,C[C@H]1CN([C@@H](C)CO)S(=O)(=O)c2ccc(C3=CCCCC3)cc2O[C@H]1CN(C)Cc1cncnc1,1.02
